This is a sample that favours compounds with a hit; in the whole collection about 2.8% have one here.
HIF-2a block = blocks HIF-2a reporter activity | 786-0 RCC cells HIF-2a reporter, luciferase luminescence, overnight | inhibition, % at 18.8 µM | 360,000 compounds, 0.72% hits | AID 624352;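 active = inhibition of the luminescence signal of 40% or more relative to plate controls, in a single-dose primary screen at 18.75 µM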
CF NFkB inh = blocks PAF-induced NF-kB reporter in cystic fibrosis cells; KKLEB NF-kB-GFP reporter, GFP fluorescence overnight; inhibition, % at 5 µM; 360,000 compounds, 0.86% hits; AID 588850;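 active = at least 50% inhibition at 5 µM, scaled per plate between neutral and stimulator controls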;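 note: PAF is a Pseudomonas aeruginosa culture filtrate used as stimulus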
Peg3 prom inh = reduces Peg3 promoter-driven luciferase expression in HeLa; inhibition, % at 20 µM; 360,000 compounds, 1.7% hits; HeLa PEG-Prom luciferase reporter, luminescence, overnight;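 active = inhibition of at least 50% at 20 µM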
B2AR ag = activates human beta-2 adrenergic receptor causing internalization. P07550. Am2.2-beta2AR cells, FAP receptor internalization, flow cytometry. response, % (no concentration beside the values). 340,000 compounds, 0.43% hits. AID 504454;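 active = response above a set limit, near 3 SD of response in nonfluorescent compounds, cut at about 42% in these data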
Target sequence (P07550 whole entry, looked up): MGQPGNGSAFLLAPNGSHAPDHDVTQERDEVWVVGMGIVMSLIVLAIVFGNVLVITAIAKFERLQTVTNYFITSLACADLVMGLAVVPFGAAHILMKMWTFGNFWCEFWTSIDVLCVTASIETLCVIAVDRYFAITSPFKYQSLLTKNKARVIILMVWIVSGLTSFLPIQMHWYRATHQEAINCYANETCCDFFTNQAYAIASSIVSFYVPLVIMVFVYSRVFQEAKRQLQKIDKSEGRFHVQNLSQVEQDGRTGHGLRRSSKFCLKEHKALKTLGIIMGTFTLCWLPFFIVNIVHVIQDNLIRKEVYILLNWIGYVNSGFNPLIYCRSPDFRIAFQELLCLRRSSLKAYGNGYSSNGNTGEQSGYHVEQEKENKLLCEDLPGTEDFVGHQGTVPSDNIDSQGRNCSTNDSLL
TRPM1 prom inh = inhibitors of MITF-driven TRPM1 promoter in melanoma cells; AID 488899; inhibition, % at 12.5 µM; 330,000 compounds, 0.83% hits; SK-MEL-5 TRPM1 promoter luciferase, 24 h;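 active = mean inhibition across replicates of 60% or more, whatever share of single replicates reaches that level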
KKLEB cytotox = reduces viability of KKLEB cystic fibrosis airway cells. KKLEB CF airway cells viability, ATPlite luminescence, overnight; stronger effect = lower value; cells stimulated with P. aeruginosa culture filtrate. 360,000 compounds, 0.36% hits. activity change (cytotoxicity), % at 5 µM;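 active = corrected activity change at or below -50% at 5 µM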
Of the large screens only hits and unclear results are named; the others gave an inactive call.

O=C(Nc1ccc2c(c1)OCCO2)C1c2ccccc2OCC(=O)N1C1CC1 (stereo unspecified)	none (no result: CF NFkB inh, Peg3 prom inh, B2AR ag, TRPM1 prom inh, KKLEB cytotox)
CCCCC(=O)OCC(=O)C1(O)Cc2c(O)c3c(c(O)c2C(OC2CC(NC(=O)C(F)(F)F)C(O)C(C)O2)C1)C(=O)c1c(OC)cccc1C3=O (stereo unspecified)	Peg3 prom inh 74.3, TRPM1 prom inh 61.4
O=C(c1cccc(Br)c1)c1nc2ccccc2[nH]c1=O	none (no result: B2AR ag, TRPM1 prom inh)
CCOC(=O)CSc1ccc(C(=O)N2CCN(C)CC2)cc1[N+](=O)[O-]	Peg3 prom inh 104
C(=Cc1c[nH]c2ccccc12)c1nccc2ccccc12	KKLEB cytotox -55
Oc1c(Cl)cc(CN2CCOCC2)c2cccnc12	none
CC1CCCC(C)N1CCCNC(=O)c1cc2c(s1)-c1ccccc1OC2 (stereo unspecified)	Peg3 prom inh 79, TRPM1 prom inh 61
Cc1cc(-c2nn(-c3ccccc3)cc2/C=C2\SC(N)=NC2=O)ccc1OC(C)C	Peg3 prom inh 78
CCCCCCn1ccc(=N)cc1	none
N=c1n(CCN2CCCCC2)c2ccccc2n1CC(O)c1cccc(Br)c1 (stereo unspecified)	Peg3 prom inh 110
CN(C)c1ccc(-c2ccnc3c2CC(C)(C(=O)NCCc2ccccc2)O3)cc1 (stereo unspecified)	none (no result: B2AR ag, TRPM1 prom inh)
COc1cc(-c2coc3c(C(=O)NCc4ccccc4)cccc23)ccc1O	none (no result: B2AR ag, TRPM1 prom inh)
COc1ccccc1N(Cc1ccccc1)S(=O)(=O)c1cccc(C(=O)NC2CC(C)(C)NC(C)(C)C2)c1	Peg3 prom inh 87
CC1(Cc2ccccc2OC(F)(F)F)C(=O)Nc2c(Cl)ccc(Cl)c21 (stereo unspecified)	none (no result: B2AR ag, TRPM1 prom inh)
C[C@@H]1CN([C@@H](C)CO)C(=O)c2cc(NC(=O)c3ccccc3)ccc2O[C@@H](C)CCCCO[C@@H]1CN(C)Cc1ccc(C(F)(F)F)cc1	none (no result: B2AR ag, TRPM1 prom inh)
Cc1cccc(-c2ccc([N+](=O)[O-])cc2CN2CCN(c3ncc(Cc4ccccc4)cn3)CC2)c1	none (no result: CF NFkB inh, Peg3 prom inh, B2AR ag, TRPM1 prom inh, KKLEB cytotox)
CC(C)c1ccc(OCC(O)CNC(C)c2ccccc2)cc1 (stereo unspecified)	none
CCN1/C(=C/c2cc[n+](C)cc2)C=Cc2cc(C)ccc21	Peg3 prom inh 61, TRPM1 prom inh 70
O=C(/C=C/c1ccc2c(c1)OCO2)NCCSCc1c(Cl)cccc1Cl	B2AR ag 77
Oc1c(C(Nc2ccccn2)c2ccccn2)ccc2cccnc12 (stereo unspecified)	Peg3 prom inh 54, TRPM1 prom inh 71
O=c1[nH]nc2c3ccccc3occ1-2	none (no result: CF NFkB inh, Peg3 prom inh, B2AR ag, TRPM1 prom inh, KKLEB cytotox)
COc1cc(C(O)c2nc(-c3ccc(F)c(Cl)c3)cs2)ccc1F (stereo unspecified)	none (no result: B2AR ag, TRPM1 prom inh)
COc1ccc(C2CC(c3ccc4ccccc4c3)=NN2C(=O)CNC2CCCCC2)cc1 (stereo unspecified)	Peg3 prom inh 90
CC(C)c1ccc2c(c1)CCC1C(C)(CN)CCCC21C (stereo unspecified)	Peg3 prom inh 109, B2AR ag 43, TRPM1 prom inh 98
ON=C1c2cc(OCCN3CCCCC3)ccc2-c2ccc(OCCN3CCCCC3)cc21	Peg3 prom inh 111.2, TRPM1 prom inh 74.5
CCCCNC(=O)C1(C)CCCCN1C(=O)c1cc(-c2ccccc2)cs1 (stereo unspecified)	none (no result: B2AR ag, TRPM1 prom inh)
Cn1nc(C(=O)Nc2ccc(Cl)c(S(=O)(=O)N3CCOCC3)c2)c2ccccc2c1=O	Peg3 prom inh 53
CCCCCc1ccc(OCCC[n+]2ccccc2)c(CCCCC)c1	CF NFkB inh 84.7, Peg3 prom inh 106.6, TRPM1 prom inh 104.9, KKLEB cytotox -91.1
Cc1cc(NC2CCCCC2)nc(NCc2ccccc2)n1	Peg3 prom inh 65.5
Cc1cc(Br)c(OCc2ccc(C(=O)N/N=C/c3ccc[nH]3)cc2)c(Br)c1	CF NFkB inh 71, Peg3 prom inh 100, KKLEB cytotox -85 (no result: TRPM1 prom inh)
O=C(CSc1nc(-c2ccccc2)nc2c1CCCC2)N1CCOCC1	none
C[C@H](CO)N1C[C@H](C)[C@@H](CN(C)C(=O)Nc2ccc(F)cc2)OCc2cnnn2CCCC1=O	none (no result: B2AR ag, TRPM1 prom inh)
N/C(Cc1ccccc1)=N\OC(=O)c1cccc2ccccc12	Peg3 prom inh 78
O=C(OCC12CC3CC(CC(C3)C1)C2)c1ccc(NCc2cc(O)ccc2O)cc1	HIF-2a block 81, CF NFkB inh 58
O=C(CCl)Nc1ccc(N2CCCCCC2)cc1	Peg3 prom inh 84
CCn1nc(C(=O)Nc2nc(-c3ccccn3)cs2)c2ccccc2c1=O	Peg3 prom inh 51.0 (no result: TRPM1 prom inh)
CC1(C)CC(=O)C(C(C2=C(O)CC(C)(C)CC2=O)c2cccc(O)c2)C(=O)C1 (stereo unspecified)	none
CCN(CC)CCNc1ncnc2c1sc1nc(N3CCOCC3)c3c(c12)CCCC3	Peg3 prom inh 100.5, TRPM1 prom inh 76.9
CC[C@]12c3[nH]c4ccc(Cl)cc4c3CCN1C(=O)[C@@H](CC(=O)NCC13CC4CC(CC(C4)C1)C3)C[C@@H]2C(=O)N1CCN(C(=O)C2CC2)CC1	Peg3 prom inh 56
Cc1cc(N2CCCC2)c(F)cc1/C=C\[N+](=O)[O-]	Peg3 prom inh 79
O=[N+]([O-])c1ccc2c(c1N1CCCCC1)=NC1(CCCCC1)[N+]=2[O-]	none
Cc1ccc(S(=O)(=O)CC(c2ccccc2)N2CCCCC2)cc1 (stereo unspecified)	none
C[C@@H]1CN([C@@H](C)CO)C(=O)c2cc(NC(=O)C3CCCCC3)ccc2O[C@@H](C)CCCCO[C@@H]1CN(C)Cc1ccncc1	none (no result: B2AR ag, TRPM1 prom inh)
CCC(C)CN1C(=O)CSCC1(C)C(=O)Nc1c(C)cccc1C (stereo unspecified)	none (no result: CF NFkB inh, Peg3 prom inh, B2AR ag, TRPM1 prom inh, KKLEB cytotox)
O=C(Nc1cccc(O)c1)c1cc(-c2ccc3c(c2)OCO3)on1	KKLEB cytotox -69.6
CCCCN1C(=O)C(CC(=O)NCCCCc2ccccc2)CC(C(=O)N2CCCCCC2)=C1C (stereo unspecified)	none (no result: CF NFkB inh, Peg3 prom inh, B2AR ag, TRPM1 prom inh, KKLEB cytotox)
CCCCN1/C(=C/c2cccc[n+]2C)Sc2cc(NC(C)=O)ccc21	none
CCn1c(CN2CCC(C)CC2)nc2cc(S(=O)(=O)N3CCCCC3)ccc21	none (no result: B2AR ag, TRPM1 prom inh)

Screening data from PubChem.
